Assay in all cases: NCI-60 one-dose screen, 48 h (100 = growth as untreated, 0 = no growth, -100 = all killed)
Holding throughout (conditions): 10 µM unless noted

Experiment [1] relates to HCT-15 colon.
Experiment [2] has as its system HT29 colon.
Experiment [3] deals with SNB-75 CNS.
In experiment [4] the test system is SNB-19 CNS.
Experiment [5] relates to U251 CNS.
The test system of experiment [6] is PC-3 prostate.
In experiment [7] the test system is SK-MEL-5 melanoma.
Experiment [8] relates to UACC-62 melanoma.
Experiment [9] relates to LOX IMVI melanoma.
The test system of experiment [10] is SK-MEL-28 melanoma.
The subject of experiment [11] is SK-MEL-2 melanoma.
Experiment [12] concerns EKVX NSCLC.
The subject of experiment [13] is SN12C renal.
Experiment [14] concerns UO-31 renal.
The subject of experiment [15] is TK-10 renal.
Experiment [16] relates to ACHN renal.
Experiment [17] has as its system CAKI-1 renal.
The subject of experiment [18] is A498 renal.
The subject of experiment [19] is CCRF-CEM leukemia.
For experiment [20], the system named is MOLT-4 leukemia.

About 83,000 compounds went through this panel and 20% of them were active in at least one assay; those are over-represented in the sample as a whole.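 Values shown are percent growth following 48 h exposure of cells in 96-well plates to a single concentration of compound; below 10 was considered active.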 Unmarked numbers belong to inactive results. Activity calls are given as the source filed them.

For the compound `CCN(CC)CCC(=O)c1cccc2ccccc12`, the growth is 102% in experiment [1]; 110% in [2]; 101% in [3]; 102% in experiment [4]; 104% in experiment [5]; 95.3% in [6]. Moreover, the growth is 114% in experiment [7]; 97% in experiment [8]; 94.3% in experiment [9]; 111% in [10]; 114% in experiment [11]; 100% in experiment [12]. For the same compound, the growth in experiment [13] was 102%; in experiment [14] it was 87.6%; in [15] it was 109%; in experiment [16], 98.8%; in [17], 90.7%; in [18] it was 101%. Also, the growth was 100% in [19] and 102% in [20].

As to `CCC#CC[C@H]1C/C=C2/C(=O)C=C[C@@H]2C/C=C\CCCC(=O)O1`, the growth is -6.01% (active) in experiment [1]; -15.8% (active) in experiment [2]; 38.7% in experiment [3]; 37.3% in experiment [4]; -11.2% (active) in [5]; -19.7% (active) in experiment [6]. For the same compound, the growth is -85.6% (active) in experiment [7]; -17.6% (active) in experiment [8]; -55.8% (active) in experiment [9]; 1.63% (active) in [10]; 8.9% (active) in experiment [11]; 23.7% in experiment [12]. For the same compound, the growth in [13] was 0.755% (active); in experiment [14], -82.7% (active); in [15], -1.68% (active); in [16], -86.8% (active); in experiment [17] it was 18.2%; in [18], 46.5%. In addition, the growth in [19] is 9.12% (active).

Regarding `Cc1ccc2nc(-c3c(N)n[nH]c3CCCO)[nH]c(=O)c2c1`, the growth in experiment [1] was 106%; in [2] it was 104%; in experiment [3] it was 91%; in experiment [4] it was 106%; in [5] it was 105%; in [6], 92.3%. In addition, the growth was 105% in [7]; 100% in experiment [8]; 101% in experiment [9]; 115% in experiment [10]; 108% in [11]; 103% in experiment [12]. Also, the growth in experiment [13] is 104%; in experiment [14], 63.9%; in [15], 109%; in [16], 115%; in [17] it was 112%; in [18] it was 100%. In [19], the growth was 91.8%.

Regarding `O=S(=O)(NCCCNc1cc(-c2cn(-c3ccccc3)nc2-c2cccc(O)c2)ccn1)c1cccc2ccccc12`, the growth was 1.39% (active) in experiment [1]; -9.29% (active) in experiment [2]; 28.1% in experiment [3]; 64.2% in experiment [4]; 35.2% in experiment [5]; 18.5% in [6]. Further, the growth in experiment [7] was 14.2%; in experiment [8] it was 34.5%; in experiment [9], 10.3%; in [10], 4.71% (active); in experiment [11] it was 62.4%; in [12], 37.5%. In addition, the growth was 51.4% in [13]; 20.6% in experiment [14]; 66.3% in experiment [15]; 29.8% in experiment [16]; 28.7% in experiment [17]; 43.6% in [18]. For the same compound, the figures for the growth in experiment [19] and in experiment [20] were 26% and 13.6%, respectively.

Take `Cc1ccc2c(c1)C(C)Cc1c(N(C)C)ncnc1N2C` (configuration not stated): the growth is 20.6% in [1]; 4.7% (active) in [2]; 14% in experiment [3]; 43.8% in experiment [4]; 21.3% in experiment [5]; 32.8% in experiment [6]. Also, the growth in [7] was 15%; in [8], 33%; in experiment [9], 37.7%; in [10], 56.6%; in experiment [11], 30%; in [12], 27.2%. The growth in [13] was 44.9%; in experiment [14], 59.1%; in experiment [15], 14.1%; in [16] it was 53.3%; in experiment [17] it was 35.2%; in experiment [18], -9.12% (active). For the same compound, the results for the growth in [19] and in experiment [20] were 21.4% and 30.6%, respectively.

As for `CN(C)CCCNC(=O)C(c1ccccc1)c1ccccc1`, the growth is 104% in experiment [1]; 95.9% in experiment [2]; 94.5% in experiment [3]; 97.3% in [4]; 98.2% in experiment [5]; 99.1% in [6]. Further, the growth in [7] was 103%; in [8], 98.8%; in [9], 89.3%; in experiment [10], 109%; in [11], 95.6%; in experiment [12] it was 106%. Also, the growth is 96.8% in experiment [13]; 84.1% in experiment [14]; 88.2% in [15]; 93.5% in experiment [16]; 99.5% in experiment [17]; 104% in experiment [18]. Also, the growth in [19] is 100%.

As for `COc1cc2c(cc1OCCCCn1c(-c3cc(=O)c4ccccc4o3)nc3ccccc31)N=C[C@@H]1CCCN1C2=O`, the growth is 106% in experiment [1]; 102% in [2]; 101% in experiment [3]; 93.1% in [4]; 75.3% in experiment [5]; 94.9% in [6]. The growth is 93.6% in experiment [7]; 99.4% in experiment [8]; 68.5% in experiment [9]; 124% in experiment [10]; 26.7% in experiment [11]; 129% in experiment [12]. The growth is 102% in [13]; 35.8% in experiment [14]; 157% in experiment [15]; 93.1% in experiment [16]; 82.8% in experiment [17]; 121% in experiment [18]. Also, the growth in [19] is 49.4%; in experiment [20] it was 82.4%.

For the compound `CNC(=O)c1cc(Oc2ccc3c(c2)sc2nc(-c4ccc(Cl)cc4)cn23)ccn1`, the growth in experiment [1] was 83.6%; in experiment [2] it was 105%; in experiment [3], 47.9%; in experiment [4] it was 54%; in [5], 69.5%; in experiment [6], 78.8%. Besides, the growth in experiment [7] was 87.4%; in [8] it was 85.1%; in experiment [9] it was 87.4%; in [10], 104%; in [11], 116%; in [12], 80.9%. Also, the growth in experiment [13] was 95.9%; in experiment [14], 85.7%; in experiment [15], 110%; in [16], 79.3%; in [17], 78.8%; in experiment [18], 88.8%. Also, the growth in [19] was 93.6%; in [20], 93%.

The values are drawn from PubChem BioAssay (NCI).
